This is a sample that favours compounds with a hit; in the whole collection about 19% have one here.
TDP1 cell noCPT – qHTS for Inhibitors of human tyrosyl-DNA phosphodiesterase 1 (TDP1): qHTS in cells in absence of CPT; DT40 Tdp1-/- hTDP1 cells, no CPT, ATP luminescence, 48 h; Potency, µM (series often up to 46.2 µM), inactives show at the highest dose activity change, negative = growth inhibition, most hits filed as inhibitors; hit rate 15% among 420,000; also: potency is read from the fitted curve at half-maximal effect; nearly all actives have a fitted effect of over 55% in size
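Chicken DT40 Tdp1-/- cells complemented with human TDP1, screened without camptothecin (DMSO vehicle only), 400 cells/well. Compounds pin-transferred, cells incubated at 37 °C for at least 48 hr. Growth read as ATP-dependent luminescence (CellTiter-Glo, 30 min at RT).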
IL1B secr inh – inflammasome signaling inhibition, IL-1 beta readout. AID 743279. activity change, % at 57.5 µM. hit rate 4.7% among 360,000. THP-1 LPS/ATP IL-1B secretion, AlphaLISA, 16 h; hits give low values; in the data active = activity change below about -50%; inconclusive = mostly about -30% to -49%
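THP-1 cells pretreated 1 hr with compounds (up to 57.5 uM final), then stimulated with LPS (250 ng/mL final) plus ATP (1.25 mM final); secreted IL-1B measured by AlphaLISA after 16 hr, decreased signal indicating inhibition.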
HT1080NT lethal – kills 2HG-producing HT-1080-NT fibrosarcoma cells | HT-1080-NT fibrosarcoma viability, CellTiter-Glo ATP luminescence, 48 h | Potency, µM (series often up to 46.1 µM), for inactives: top-dose activity, negative = less viability, actives largely listed as cytotoxic | hit rate 1.6% among 360,000 | AID 686970;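 also: NT is the 2HG producing partner of a matched IDH1 knockdown line; potency is read from the fitted curve at half-maximal effect; 0% = DMSO-treated cells and -100% = media-only wells without cells; nearly all actives have a fitted effect of over 55% in size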
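A 48-hour cytotoxicity screen used HT-1080-NT cells plated 2 hours before compound delivery. ATP-based CellTiter-Glo luminescence measured viability, normalized to DMSO and no-cell controls.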
DT40 TDP1 CPT – DT40-hTDP1 cell growth loss with CPT; chicken DT40 Tdp1-/-;hTDP1 cells + 20 nM CPT, ATP luminescence, 48 h; Potency, µM (highest dose often 46.2 µM), for inactives: top-dose activity change, negative = growth inhibition, usual class: inhibitors; hit rate 12% among 420,000; AID 686979; also: potency is read from the fitted curve at half-maximal effect; nearly all actives have a fitted effect of over 55% in size
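Chicken DT40 Tdp1-/- cells stably complemented with human TDP1 were seeded at 400 cells/well in medium containing 20 nM camptothecin, exposed to pin-transferred compounds, and grown at 37 °C for at least 48 hr. Viability was read as ATP luminescence.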
HT1080 IDH1KD tx – toxicity to HT-1080 IDH1 knockdown cells (counter line) | HT-1080 IDH1 knockdown viability, ATP luminescence, 48 h | Potency, µM (top dose mostly 46.1 µM), inactives show at the top dose activity, negative = toxicity, hits mostly cytotoxic | hit rate 2% among 360,000;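 also: potency is read from the fitted curve at half-maximal effect; 0% = DMSO wells and -100% = cell-free medium wells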
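Knockdown cells (IDH1KD HT-1080) received compounds 2 h after plating at 750 cells/well and were kept 48 h at 37 °C in 5% FBS RPMI. A CellTiter-Glo luminescence read gave % activity for curve fitting.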
* hit, by the source's call; [ ] = another dose, or the depositor's remark. Unless noted, calls follow the shape of the dose curve; as a rule, active = well fitted curve in the direction sought with a large enough effect; inconclusive = small, poorly fitted or top-dose-only effect, or another doubt; inactive = no such curve, though single readings can be large; an effect the other way counts as inactive or inconclusive. Unless noted, % is scaled to controls: 0 for no effect and ±100 for the full control effect.

Screening CC1Cc2ccccc2N1C(=O)C1CCCN1S(=O)(=O)c1ccc(Cl)cc1 (stereo unspecified) returned TDP1 cell noCPT inconclusive, IL1B secr inh -19, HT1080NT lethal -10%, DT40 TDP1 CPT -31% and HT1080 IDH1KD tx -11%.
For CC(=O)C1=C(O)C(=O)N(c2nccs2)C1c1ccccc1F (stereo unspecified) the results were TDP1 cell noCPT -20%, IL1B secr inh 28, HT1080NT lethal -2%, DT40 TDP1 CPT 4% and HT1080 IDH1KD tx -14%.
COc1ccc(CN2CCC[C@]3(N[C@H](c4ccccc4)[C@@H]4C(=O)N(Cc5ccccc5)C(=O)[C@@H]43)C2=O)cc1 was read as TDP1 cell noCPT 18µM*, IL1B secr inh -3, HT1080NT lethal -1%, DT40 TDP1 CPT inconclusive and HT1080 IDH1KD tx 16%.
`CN1/C(=C\C(=O)COC(=O)CNC(=O)c2ccc3ccccc3c2)C(C)(C)c2ccccc21` gave TDP1 cell noCPT 10µM*, IL1B secr inh 68, HT1080NT lethal 3%, DT40 TDP1 CPT 18µM* and HT1080 IDH1KD tx -1%.
`CCCCc1nc2ccccc2c(=O)n1NC(=O)c1c(O)c2c(n(CC(C)C)c1=O)CCCC2` gave TDP1 cell noCPT 9.2µM*, IL1B secr inh 39, HT1080NT lethal 17%, DT40 TDP1 CPT 15µM* and HT1080 IDH1KD tx 8%.
For CN1C=CC(=CC=C2C=CC(=O)C=C2)C=C1 the results were TDP1 cell noCPT 3%, IL1B secr inh -15, HT1080NT lethal 13%, DT40 TDP1 CPT 2% and HT1080 IDH1KD tx 5%.
O=C(Nc1nc2ccccc2[nH]1)c1cccc(Br)c1 was read as TDP1 cell noCPT inconclusive, IL1B secr inh 9, HT1080NT lethal -16%, DT40 TDP1 CPT inconclusive and HT1080 IDH1KD tx -25%.
Screening Cc1cccc(C(=O)NCc2nc(-c3ccccc3NC(=O)C3CCCO3)oc2C)c1 (stereo unspecified) returned TDP1 cell noCPT -5% and DT40 TDP1 CPT -7%[9.04 µM].
Screening Cc1c(C(=O)Nc2ccc(F)cc2)nnn1-c1cccc(C(F)(F)F)c1 returned TDP1 cell noCPT 9.2µM*, IL1B secr inh -8, HT1080NT lethal -6%, DT40 TDP1 CPT 7.3µM* and HT1080 IDH1KD tx -9%.
O=S1(=O)NC(=NCCc2ccccn2)c2ccccc21 was read as TDP1 cell noCPT -3%, IL1B secr inh -11, HT1080NT lethal 14%, DT40 TDP1 CPT 4% and HT1080 IDH1KD tx 16%.
For COCCn1c(/C=C/c2ccccc2)nc2ccccc21 the results were TDP1 cell noCPT inconclusive, IL1B secr inh -2, HT1080NT lethal -33%, DT40 TDP1 CPT -22% and HT1080 IDH1KD tx -38%.
Screening COc1ccc(N(CC(=O)Nc2cc(OC)cc(OC)c2)S(=O)(=O)c2c(C)noc2C)cc1 returned TDP1 cell noCPT 5.8µM* and DT40 TDP1 CPT 7.3µM*.
`COc1ccc(S(=O)(=O)NC2CCCC2)cc1Cl` gave TDP1 cell noCPT 7%, IL1B secr inh -4, HT1080NT lethal -20%, DT40 TDP1 CPT 18% and HT1080 IDH1KD tx -6%.
COc1ccc(C(=O)CSC2=C(C#N)C3(CCCCC3)C(C#N)=C(N)N2)cc1 was read as TDP1 cell noCPT 16µM*, IL1B secr inh -12, HT1080NT lethal 0%, DT40 TDP1 CPT inconclusive and HT1080 IDH1KD tx inconclusive.
For COc1ccccc1N1CCN(C(=O)c2cccc(S(=O)(=O)N3c4ccccc4CC3C)c2)CC1 (stereo unspecified) the results were TDP1 cell noCPT inconclusive, HT1080NT lethal inconclusive, DT40 TDP1 CPT 23µM* and HT1080 IDH1KD tx inconclusive.
CC(=O)c1ccc2ccccc2c1OC(=O)c1ccncc1 was read as TDP1 cell noCPT 26µM*, IL1B secr inh 1, HT1080NT lethal -14%, DT40 TDP1 CPT inconclusive and HT1080 IDH1KD tx -14%.

Screening results from PubChem BioAssay.
